From the supplement of paper PMC6555819

Legend:
Assay in all cases: PBM binding z-score (relative to random genomic background probes); higher = stronger binding; sequences stand for … in GC…GCGATTGACAGCGTAGAATGAAGG
[1] = system: PPARg:RXRa DBDmut IVT, anti-RXR (DBD mutation: RXRa K156A/R161A, NR concentration 270 nM, RXRa partner concentration 90 nM)
Summary of the method: (§1)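 Antibodies against each partner of ligand-free nuclear receptor dimers (one per run) detected binding on custom Agilent 4×180K protein-binding microarrays after 1 h incubation. The double-stranded probes had 34-nt variable regions carrying direct-repeat seeds, single-nucleotide variants, half-site ablations and random human genomic background sequences. Binding z-scores, from regression-normalized fluorescence, use the random background probes as reference.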

[2] = system: PPARg:RXRa IVT, anti-PPARg (NR concentration 270 nM, RXRa partner concentration 90 nM)
Summary of the method: as §1

[3] = system: PPARg DBDmut:RXRa IVT, anti-PPARg (DBD mutation: PPARg1 K132A/R137A, NR concentration 270 nM, RXRa partner concentration 90 nM)
Summary of the method: as §1

[4] = system: PPARg DBDmut IVT, anti-PPARg (DBD mutation: PPARg1 K132A/R137A, NR concentration 270 nM)
Summary of the method: as §1

[5] = system: PPARg homodimer (NR concentration 180 nM)
Summary of the method: as §1

[6] = system: PXR:RXRa (NR concentration 270 nM, RXRa partner concentration 90 nM)
Summary of the method: as §1

[7] = system: PXR homodimer (NR concentration 270 nM)
Summary of the method: as §1

[8] = system: RARa:RXR (NR concentration 270 nM, RXRa partner concentration 90 nM)
Summary of the method: as §1

[9] = system: RARa homodimer (NR concentration 270 nM)
Summary of the method: as §1

[10] = system: RARb:RXRa (NR concentration 270 nM, RXRa partner concentration 90 nM)
Summary of the method: as §1

[11] = system: RARb homodimer (NR concentration 270 nM)
Summary of the method: as §1

[12] = system: RARg:RXRa (NR concentration 270 nM, RXRa partner concentration 90 nM)
Summary of the method: as §1

[13] = system: RARg homodimer (NR concentration 270 nM)
Summary of the method: as §1

[14] = system: RXRa DBDmut IVT, anti-RXR (DBD mutation: RXRa K156A/R161A, NR concentration 90 nM)
Summary of the method: as §1

[15] = system: RXRa homodimer (NR concentration 180 nM)
Summary of the method: as §1

[16] = system: THRa:RXRa (NR concentration 90 nM, RXRa partner concentration 90 nM)
Summary of the method: as §1

[17] = system: THRa homodimer (NR concentration 90 nM)
Summary of the method: as §1

[18] = system: VDR:RXRa (NR concentration 270 nM, RXRa partner concentration 90 nM)
Summary of the method: as §1

[19] = system: VDR homodimer (NR concentration 270 nM)
Summary of the method: as §1

Sequence	PBM binding z-score [1]	PBM binding z-score [2]	PBM binding z-score [3]	PBM binding z-score [4]	PBM binding z-score [5]	PBM binding z-score [6]	PBM binding z-score [7]	PBM binding z-score [8]	PBM binding z-score [9]	PBM binding z-score [10]	PBM binding z-score [11]	PBM binding z-score [12]	PBM binding z-score [13]	PBM binding z-score [14]	PBM binding z-score [15]	PBM binding z-score [16]	PBM binding z-score [17]	PBM binding z-score [18]	PBM binding z-score [19]
TCGAGTAGGTTAGTCGGGGCATTCCGCCAACATA	2.34	2	-0.206	-0.88	-0.0815	0.0285	-0.57	0.175	-0.691	0.585	0.291	-0.0295	-0.243	0.165	0.00868	1.05	-0.473	2.1	-0.0294
CCAGACATGTGAGAAGGTAACTCAGCCTCGATTA	0.325	-0.238	0.124	0.154	0.72	-0.0196	0.307	0.384	1.03	-0.14	0.158	-0.0792	0.231	0.753	0.09	-0.0389	0.447	-0.439	0.382
ACTATTAGTTGACTTAGGGCAACCGCTACGACGC	-0.144	0.703	0.862	0.674	0.236	0.0683	-0.0423	0.605	0.391	0.745	0.908	0.58	0.586	0.636	0.331	1.39	0.625	0.319	0.173
CCTGCTAGGTCATGGTCAGCTGATCTACAGTATG	4.74	4.18	0.184	0.177	2.39	2.18	-0.463	2.89	-0.136	4.21	3.13	3.97	4.53	1.96	3.2	3.17	1.23	1.95	0.608
GCTATTAGTTTAAAGGGCAACCGAATGATTCTCG	1.27	1.31	0.587	0.575	1.43	1.09	0.349	1.28	0.262	2.09	2.38	1.36	1.44	1.56	1.05	0.923	0.375	0.65	0.916
TCTTGTAGATCAATAGAGGTTATGAAAGTGCGCT	1.9	1.34	0.208	0.487	0.327	2.9	0.0755	2.04	0.403	1.02	1	1.01	0.611	1.05	1.55	2.33	-0.187	1.92	0.0483
TCATATAGGTAACTGCTAGGTGAAAGTCCGATCT	4.55	3.78	1.12	0.94	1.15	0.43	0.184	0.789	0.623	0.705	0.607	0.501	0.315	1.53	0.853	1.43	0.668	0.632	0.0262
ACTCAGAGGACAAAGGTCAGAGCTACGCCAGTGA	1.49	3.79	-0.0394	-0.208	3.47	4.07	0.501	5.53	1.81	4.71	4.56	6.51	5.89	1.84	6.06	3.44	0.705	3.62	1.43
CAAACTAGGTCAAGGTTAAAGTCGGTTTGTGCCA	8.28	8.73	1.13	0.568	2.77	3.05	0.428	3.41	0.337	4.2	3.76	4.29	5.18	1.95	3.67	3.56	1.82	3.2	1.79
CGTCCAAGGTCAAATGTCAGTGAAGAGATGACGG	3.67	4.11	0.495	-0.392	2.49	4.82	1	5.67	0.72	5.38	4.41	6.58	7.15	3.82	6.77	4	2.21	4.67	2.75
TCTCGGAGAACACGAAGGTCAGAGCTTTCCAGAG	1.08	0.106	-2.09	-1.27	0.419	1.29	-0.535	1.67	-0.665	2.49	2.86	1.7	1.58	0.25	1.61	1.18	-0.552	0.885	-0.097
ATCGAATGGTCGACGAGGTGAGTATACACCGTTT	-0.664	0.567	-0.0586	-0.0219	-0.342	-0.323	-0.282	-0.136	-0.0822	0.37	-0.00631	0.294	0.526	-0.27	0.305	1.03	0.408	0.0601	-0.381
TCTTGTAGATCAACCAGGTTAAGAAAGCCTGAGT	2.07	0.996	-0.047	0.818	-0.217	0.658	0.148	0.664	0.037	0.316	0.615	0.0614	-0.146	0.718	0.38	0.777	0.123	1.04	0.207
CGTCCAAGGTCAGAGCGGTCAGTGAATGCCGAGT	2.63	2.2	-0.349	0.202	2.18	3.25	2.78	3.14	0.595	4.58	4.33	5.22	6.15	2.61	3.84	3.6	1.54	5.45	2.42
ACTTACGGGTCAACGAGGTGATAGCACGCGTATA	3.7	4.4	2.02	1.22	2.44	3.94	0.307	5.09	1.19	4.04	2.98	5.26	4.83	2.19	5.47	3.86	0.952	6.61	1.81
